Measured values as given in PubChem BioAssay AID1159580 (chemical genetic matrix, 2015).
Where “and” joins values, the source holds several entries; their conditions need not be identical. Identical values can stand only once. The whole screen tested about 5,500 compounds, of which about 2,000 (36%) were called active. Inconclusive results (about 18%) are left out. No stated cut-off is given here; in the data, active means normalized growth mostly below about 0.91 (no sharp cut-off); inconclusive means no clear call, values can overlap the other calls; inactive means mostly above about 0.92. Some of the results follow.

Assay: chemical genetic growth profiling, strain panel (AID 1159580);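 further: tested at 20 µM; growth read once vehicle control cultures reached saturation at 30 °C; 1 = growth at the plate median or of vehicle wells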
Details: growth OD

Measured: normalized growth

CC(C(=O)O)c1cccc(C(=O)c2ccccc2)c1 (stereo not drawn)
inactive: S. cerevisiae deletion strains, locus YJR075W, strain HOC1, stronger effect = lower value 1 and 1.06 | S. cerevisiae deletion strains, locus YKL009W, strain mrt4, stronger effect = lower value 0.982 | S. cerevisiae deletion strains, locus YKL068W, stronger effect = lower value 0.971 | S. cerevisiae deletion strains, locus YKL085W, strain MDH1 (second series), stronger effect = lower value 0.968 | S. cerevisiae deletion strains, locus YKL085W, strain MDH1, stronger effect = lower value 0.968 | S. cerevisiae deletion strains, locus YKL160W, strain elf1, stronger effect = lower value 0.978 | S. cerevisiae deletion strains, locus YKL190W, strain CNB1, stronger effect = lower value 0.994 | S. cerevisiae deletion strains, locus YKR001C, strain vps1, stronger effect = lower value 0.992 | S. cerevisiae deletion strains, locus YKR026C, strain gcn3, stronger effect = lower value 0.984 | S. cerevisiae deletion strains, locus YKR091W, strain srl3, stronger effect = lower value 0.989 | S. cerevisiae deletion strains, locus YLL001W, strain dnm1, stronger effect = lower value 0.984 | S. cerevisiae deletion strains, locus YLL026W, stronger effect = lower value 0.982 | S. cerevisiae deletion strains, locus YLL041C, strain sdh2, stronger effect = lower value 1.01 | S. cerevisiae deletion strains, locus YLR027C, strain aat2, stronger effect = lower value 0.991 | S. cerevisiae deletion strains, locus YLR039C, strain RIC1, stronger effect = lower value 0.993 | S. cerevisiae deletion strains, locus YLR058C, strain SHM2, stronger effect = lower value 0.997 | S. cerevisiae deletion strains, locus YLR102C, strain apc9, stronger effect = lower value 0.974 | S. cerevisiae deletion strains, locus YLR113W, strain HOG1, stronger effect = lower value 1.02 | S. cerevisiae deletion strains, locus YLR221C, strain rsa3, stronger effect = lower value 1.01 | S. cerevisiae deletion strains, locus YLR258W, strain gsy2, stronger effect = lower value 0.987 | S. cerevisiae deletion strains, locus YLR262C, strain YPT6 (second series), stronger effect = lower value 0.987 | S. cerevisiae deletion strains, locus YLR262C, strain YPT6, stronger effect = lower value 0.968 | S. cerevisiae deletion strains, locus YLR268W, strain sec22, stronger effect = lower value 0.972 | S. cerevisiae deletion strains, locus YLR320W, strain mms22, stronger effect = lower value 0.971 | S. cerevisiae deletion strains, locus YLR330W, strain CHS5, stronger effect = lower value 0.985 | S. cerevisiae deletion strains, locus YLR342W, strain FKS1 (second series), stronger effect = lower value 1.01 | S. cerevisiae deletion strains, locus YLR342W, strain FKS1, stronger effect = lower value 1 | S. cerevisiae deletion strains, locus YLR357W, strain rsc2, stronger effect = lower value 0.933 | S. cerevisiae deletion strains, locus YLR370C, strain arc18, stronger effect = lower value 0.979 | S. cerevisiae deletion strains, locus YLR371W, strain rom2, stronger effect = lower value 0.978 | S. cerevisiae deletion strains, locus YLR384C, strain iki3, stronger effect = lower value 0.963 | S. cerevisiae deletion strains, locus YLR418C, strain cdc73, stronger effect = lower value 0.971 | S. cerevisiae deletion strains, locus YML016C, strain PPZ1, stronger effect = lower value 0.996 | S. cerevisiae deletion strains, locus YML032C, strain rad52, stronger effect = lower value 0.996 | S. cerevisiae deletion strains, locus YML120C, strain ndi1, stronger effect = lower value 0.994 | S. cerevisiae deletion strains, locus YML124C, strain tub3, stronger effect = lower value 0.971 | S. cerevisiae deletion strains, locus YMR058W, strain fet3, stronger effect = lower value 0.995 | S. cerevisiae deletion strains, locus YMR078C, strain ctf18, stronger effect = lower value 0.959 | S. cerevisiae deletion strains, locus YMR125W, strain sto1, stronger effect = lower value 0.991 | S. cerevisiae deletion strains, locus YMR129W, stronger effect = lower value 0.981 | S. cerevisiae deletion strains, locus YMR205C, strain PFK2, stronger effect = lower value 0.985 | S. cerevisiae deletion strains, locus YMR223W, strain ubp8, stronger effect = lower value 0.976 | S. cerevisiae deletion strains, locus YMR231W, strain pep5, stronger effect = lower value 0.985 | S. cerevisiae deletion strains, locus YMR307W, strain GAS1, stronger effect = lower value 0.995 | S. cerevisiae deletion strains, locus YNL067W, strain RPL9B, stronger effect = lower value 1.04 | S. cerevisiae deletion strains, locus YNL071W, strain lat1, stronger effect = lower value 0.997 | S. cerevisiae deletion strains, locus YNL175C, strain NOP13, stronger effect = lower value 1.02 | S. cerevisiae deletion strains, locus YNL183C, strain NPR1, stronger effect = lower value 0.955 | S. cerevisiae deletion strains, locus YNL197C, strain WHI3, stronger effect = lower value 0.992 | S. cerevisiae deletion strains, locus YNL209W, strain ssb2, stronger effect = lower value 0.999 | S. cerevisiae deletion strains, locus YNL224C, strain SQS1, stronger effect = lower value 0.997 | S. cerevisiae deletion strains, locus YNL233W, strain BNI4, stronger effect = lower value 1.05 | S. cerevisiae deletion strains, locus YNL248C, strain rpa49, stronger effect = lower value 0.968 | S. cerevisiae deletion strains, locus YNL250W, strain rad50, stronger effect = lower value 0.927 | S. cerevisiae deletion strains, locus YNL271C, strain bni1, stronger effect = lower value 0.956 | S. cerevisiae deletion strains, locus YNL298W, strain CLA4, stronger effect = lower value 0.973 | S. cerevisiae deletion strains, locus YNL307C, strain MCK1, stronger effect = lower value 0.978 | S. cerevisiae deletion strains, locus YNL322C, strain KRE1 (second series), stronger effect = lower value 0.953 | S. cerevisiae deletion strains, locus YNL322C, strain KRE1, stronger effect = lower value 0.994 and 1.03 | S. cerevisiae deletion strains, locus YNR049C, strain mso1, stronger effect = lower value 0.995 | S. cerevisiae deletion strains, locus YNR052C, strain pop2, stronger effect = lower value 0.958 | S. cerevisiae deletion strains, locus YOL006C, strain TOP1, stronger effect = lower value 1.06 | S. cerevisiae deletion strains, locus YOL012C, strain htz1 1.22 | S. cerevisiae deletion strains, locus YOL147C, strain pex11, stronger effect = lower value 0.977 | S. cerevisiae deletion strains, locus YOR001W, strain rrp6, stronger effect = lower value 1 | S. cerevisiae deletion strains, locus YOR061W, strain CKA2, stronger effect = lower value 1 | S. cerevisiae deletion strains, locus YOR069W, strain VPS5, stronger effect = lower value 0.987 | S. cerevisiae deletion strains, locus YOR070C, strain gyp1, stronger effect = lower value 0.985 | S. cerevisiae deletion strains, locus YOR080W, strain dia2, stronger effect = lower value 0.996 | S. cerevisiae deletion strains, locus YOR083W, strain WHI5 (second series), stronger effect = lower value 1.02 | S. cerevisiae deletion strains, locus YOR083W, strain WHI5, stronger effect = lower value 0.918 | S. cerevisiae deletion strains, locus YOR106W, strain vam3, stronger effect = lower value 0.963 | S. cerevisiae deletion strains, locus YOR136W, strain idh2, stronger effect = lower value 0.988 | S. cerevisiae deletion strains, locus YOR144C, strain elg1, stronger effect = lower value 0.98 | S. cerevisiae deletion strains, locus YOR184W, strain ser1, stronger effect = lower value 0.977 | S. cerevisiae deletion strains, locus YOR231W, strain MKK1, stronger effect = lower value 1.04 | S. cerevisiae deletion strains, locus YOR265W, strain rbl2, stronger effect = lower value 0.999 | S. cerevisiae deletion strains, locus YOR270C, strain vph1, stronger effect = lower value 1 | S. cerevisiae deletion strains, locus YOR290C, strain snf2, stronger effect = lower value 0.985 | S. cerevisiae deletion strains, locus YOR316C, strain cot1, stronger effect = lower value 0.968 | S. cerevisiae deletion strains, locus YPL051W, strain arl3, stronger effect = lower value 0.966 | S. cerevisiae deletion strains, locus YPL055C, strain LGE1, stronger effect = lower value 1.1 | S. cerevisiae deletion strains, locus YPL078C, strain atp4, stronger effect = lower value 0.972 | S. cerevisiae deletion strains, locus YPL106C, strain sse1, stronger effect = lower value 0.962 | S. cerevisiae deletion strains, locus YPL240C, strain hsp82, stronger effect = lower value 0.994 | S. cerevisiae deletion strains, locus YPL241C, strain CIN2, stronger effect = lower value 0.993 | S. cerevisiae deletion strains, locus YPL256C, strain CLN2, stronger effect = lower value 1.02 | S. cerevisiae deletion strains, locus YPR119W, strain clb2, stronger effect = lower value 0.963 | S. cerevisiae deletion strains, locus YPR141C, strain kar3, stronger effect = lower value 0.973 | S. cerevisiae deletion strains, locus YPR163C, strain tif3, stronger effect = lower value 0.979 | S. cerevisiae deletion strains, locus YPR167C, strain met16, stronger effect = lower value 0.977 | S. cerevisiae deletion strains, strain wtn01, stronger effect = lower value 0.971 | S. cerevisiae strains, strain wild type, stronger effect = lower value 1
